# Inconclusive results are not listed. A number with no mark means an inactive call. Active and inactive are the calls of the source. Calls follow the shape of the dose curve; as a rule, active = well fitted inhibition curve with a large enough effect; inconclusive = small, poorly fitted or top-dose-only effect; inactive = flat fitted curve, though single readings scatter.
# System: CRL-7250
# Experiment: Cytotoxic Profiling of Annotated Libraries Using Quantitative High-Throughput Screening (AID 1296008); also: nearly all actives have a fitted effect of over 60% in size
# Settings: Five cell lines viability, CellTiter-Glo ATP luminescence, 48-72 h; max response: active compounds read low
# Summary of the method: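 Cells exposed to compounds for 48 or 72 hr at 37 degrees Celsius. Viability read as ATP-coupled luminescence with CellTiter-Glo after 10 min at room temperature.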
# % is scaled to controls: 0 for no effect and ±100 for the full control effect; potency is read from the fitted curve at half-maximal effect.
Compound,max response,outcome,Potency
CC(/C=C/C1=CC2=CC(=O)C(C)(O)C(O)C2=CO1)=C\C(C)CCO (centres undefined),-1.14%,–,–
CC(=O)O[C@@H]1[C@@H](CO)O[C@@](CO)(O[C@H]2O[C@H](COC(=O)/C=C/c3ccccc3)[C@@H](O)[C@H](O)[C@H]2O)[C@H]1O,-0.112%,–,–
CC(c1ncncc1F)C(O)(Cn1cncn1)c1ccc(F)cc1F (centres undefined),–,inactive,–
CC1CCC2(OC1)OC1CC3C4CC=C5CC(O)CC(O[C@@H]6OC[C@@H](O)[C@H](O)[C@H]6O)C5(C)C4CCC3(C)C1(O)C2C (some centres undefined),–,inactive,–
CC[C@@](C)(Nc1ccnc(-c2c[nH]c3ncccc23)n1)C(=O)NCC(F)(F)F,–,inactive,–
CC(=O)N[C@@H](CCCCN)C(=O)N(C)[C@@H](CC(C)C)C(=O)N[C@H](C(=O)N(C)[C@@H](Cc1ccccc1)C(=O)N[C@H](Cc1ccccc1)C(N)=O)C(C)C,–,inactive,–
OC/C=C/C=C/[C@H]1Cc2cc(O)cc(O)c2O1,–,inactive,–
CC1(C)CC[C@]2(C(=O)O[C@@H]3O[C@H](CO)[C@@H](O)[C@H](O)[C@H]3O)CC[C@]3(C)C(=CCC4[C@@]5(C)C[C@@H](O)[C@H](O)[C@](C)(C(=O)O)C5CC[C@]43C)C2C1O (some centres undefined),2.5%,–,–
O=C(O)COCCN1CCN([C@H](c2ccccc2)c2ccc(Cl)cc2)CC1,2.26%,–,–
COC(=O)C(C)C1CCC2(C)C(=O)C=CC(C)(O)C2C1O (centres undefined),–,inactive,–
COc1ccc(Oc2cc(C)c(-c3csc(NC(=O)c4ccncc4)n3)c(C)c2)cc1,–,–,651 nM (active)
CCOc1cc(N2CCC(O)CC2)ccc1Nc1ncc2c(n1)N(C1CCCC1)CCC(=O)N2C,–,–,6510 nM (active)
O=C(O)CC(=O)OC[C@H]1O[C@@H](Oc2ccc3c(c2)OC[C@H]2c4cc5c(cc4O[C@@H]32)OCO5)[C@H](O)[C@@H](O)[C@@H]1O,-24.1%,–,–
C/C=C/C=C/C(O)=C1\C(=O)[C@]2(C)C3C(C(=O)CC/C=C/C)=C(O)C4(C)C1[C@]1(C)O[C@@]4(O)[C@@]3(C)O[C@@]12O,-4.26%,–,–
COCC1OC(OC(C)(C)C2CCC3(C)C=C(C4CCC5C4(C)CC(O)C4OC(C(C)(C)OC6OC(CO)C(O)C(O)C6NC(C)=O)CCC45C)CCC3O2)C(NC(C)=O)C(O)C1O (centres undefined),2.51%,–,–
C=C1CCC2C(C)(C(=O)O)CCCC2(C)C1CCC(C)CC(=O)O (centres undefined),1.5%,–,–
O=C(O)c1c(O)c(-c2ccccc2)nc2ccccc12,–,inactive,–
CC(O)/C=C/C1(O)C2(C)COC1(C)CC(O)C2 (centres undefined),-12.7%,–,–
NC(=O)c1cccc(-c2cc(OC(=O)NC3CCCCC3)ccc2O)c1,2.23%,–,–
CCOc1cc(C)c(Cl)cc1S(=O)(=O)n1cnc2ccccc21,-6.19%,–,–
CC1(C)CC[C@]2(C(=O)O[C@@H]3O[C@H](CO)[C@@H](O)[C@H](O)[C@H]3O)CC[C@]3(C)C(=CCC4[C@@]5(C)CC[C@H](O[C@@H]6O[C@H](C(=O)O)[C@@H](O)[C@H](O)[C@H]6O)C(C)(C)C5CC[C@]43C)C2C1 (some centres undefined),0.241%,–,–
CC1CC(=O)C2=C(CCC3(O)C(O)c4c(O)cccc4C(=O)C23O)C1 (centres undefined),-7.17%,–,–
O=C1CSc2ccccc2N1Cc1cccc(C(F)(F)F)c1,-9.14%,–,–
O=C(CSc1nc2c(c(=O)n1-c1ccccc1)SCC2)Nc1ccc(-c2ccccc2)cn1,–,–,231 nM (active)
CC(C)(O[C@@H]1O[C@H](CO)[C@@H](O)[C@H](O)[C@H]1O)C(OC(=O)/C=C\c1ccc(O)cc1)C(=O)OCc1ccc(O[C@@H]2O[C@H](CO)[C@@H](O)[C@H](O)[C@H]2O)cc1 (some centres undefined),-12.2%,–,–
C/C(=C\CCC(C)CCO)C(=O)O[C@@H]1[C@@H](O)[C@H](OC2OC=C(C(=O)O)C3CCC(C)(O)C23)O[C@H](CO)[C@H]1O (some centres undefined),–,inactive,–
C[C@H](NC(=O)CCc1nc2ccccc2c(=O)[nH]1)c1ccccc1,-24%,–,–
CC(C)(O)/C=C/CC(C)(O)C1C(O)CC2(C)C3CCC4C(C)(C)C(=O)CCC4(C)C3CCC12C (centres undefined),-2.19%,–,–
CC1(C)CC[C@]2(C(=O)O[C@@H]3O[C@H](CO)[C@@H](O)[C@H](O)[C@H]3O)CC[C@]3(C)C(=CCC4[C@@]5(C)C[C@@H](O)[C@H](O)[C@](C)(C=O)C5CC[C@]43C)[C@@H]2[C@@H]1O (some centres undefined),–,inactive,–

# From PubChem BioAssay (NCATS)
